Assay outcomes deposited in PubChem BioAssay by The Scripps Research Institute Molecular Screening Center.
The list is not random: actives were taken first. Their share in the collection is about 4.1%.
PRMT1 FP inh – PRMT1 (human) inhibition, primary screen; Q99873; recombinant PRMT1, activity-based probe fluorescence polarization; inhibition, % at 2.79 µM; 370,000 compounds, 1.3% hits; AID 652257;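 active means inhibition above about 21% made by adding two undisclosed values, limit read from the data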
UHRF1 binding – blocks human UHRF1 binding to methylated DNA; Q96T88; UHRF1 binding to methylated oligo, TR-FRET; inhibition, % at 4.4 µM; 370,000 compounds, 0.75% hits; AID 687016; in the data active means inhibition above about 21%;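 further: UHRF1 SRA domain binding a hemimethylated CpG hairpin DNA probe; 0% = median of test compound wells and 100% = reference inhibitor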
MBD2 inh – MBD2-methylated oligo binding inhibition; Q9UBB5; TR-FRET, MBD2 binding to methylated oligonucleotide; inhibition, % at 4.4 µM; 370,000 compounds, 0.31% hits; AID 686964; in the data active means inhibition above about 13%
ABHD5-PLIN5 inh – ABHD5-PLIN5 protein interaction inhibition. inhibition, % at 4 µM. Q00G26+Q8WTS1. Split G. princeps luciferase complementation, luminescence, 4 h. 360,000 compounds, 0.78% hits. AID 602281;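 active means inhibition above the mean inhibition across every tested compound plus 3 SD, cut at about 22% in these data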;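 further: 0% = DMSO only wells and the 100% control is not disclosed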
LEDGF integ inh – blocks HIV-1 LEDGF/p75-dependent DNA integration; TR-FRET IN-LEDGF/p75 DNA integration, Eu/Cy5; 370,000 compounds, 0.64% hits; inhibition, % at 3.7 µM;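 active means inhibition above the screen-wide mean plus 3 SD, cut at about 13% in these data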;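 further: signal is the Cy5 over europium emission ratio at 671 and 618 nm; 0% = plate median of compound wells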
rCAG binder – molecules binding r(CAG) RNA repeats; r(CAG) RNA repeat, TO-PRO-1 dye displacement fluorescence; inhibition, % at 3 µM; 370,000 compounds, 1.3% hits; AID 651821;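 active means inhibition above the plate cutoff, the mean of all test compounds on that plate plus 3 SD, cut at about 35% in these data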;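 further: 0% = DMSO alone and 100% = 100 µM mitoxantrone as full dye displacement; higher means more dye released from RNA so lower well fluorescence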
PRMT1 confirm – confirmation of human PRMT1 inhibitors; shares compounds with PRMT1 FP inh; recombinant His-PRMT1, activity-based probe fluorescence polarization; inhibition, % at 2.79 µM; 3,300 compounds, 42% hits;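 active means mean inhibition across replicates above the hit cutoff derived for the earlier primary screen, cut at about 22% in these data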
Active calls of the source: *; i = inactive; x = no result shown.

SMILES	PRMT1 FP inh	UHRF1 binding	MBD2 inh	ABHD5-PLIN5 inh	LEDGF integ inh	rCAG binder	PRMT1 confirm
CN(NC(=O)/C=C/C(=O)O)c1ncc(C(F)(F)F)cc1Cl	35*	11	1	-4	0	2	6
CC[N+]1(C)CCC(O)(c2ccc(OC)cc2)C(C(=O)c2ccc(OC)cc2)C1 (centres undefined)	26*	-4	0	7	1	2	13
O=S1(=O)c2ccc(N3CCCC3)cc2Oc2ccccc2CN1Cc1cn(Cc2ccc(F)cc2)nn1	4	1	1	x	3	13	x
CCOC(=O)c1c(SCCN2CCCCC2)n(-c2ccccc2)c(=S)n(-c2ccccc2)c1=O	31*	-1	-2	12	-1	2	4
CCCCOc1ccc(C(=O)n2ccc3ccc(-c4ccc5ccn(Cc6ccccc6)c5c4)cc32)cc1	-3	1	-1	x	0	8	x
O=C(Nc1cccc(C(=O)O)c1)/C(=C\c1ccco1)NC(=O)c1ccccc1Cl	30*	5	-2	6	4	8	5
O=C(NC1CCCCC1)c1nc(-c2c(F)cccc2F)oc1-c1ccccc1	2	1	3	-10	-1	2	x
O=C1C(=Cc2ccccc2O)SC(=S)N1CCCN1CCOCC1	68*	-1	2	-30	1	6	83*
CC(=O)c1ccc(-n2c(C)ccc2-c2ccccc2)cc1	33*	1	0	13	-2	-2	2
CCc1c(O)nc(SCC(=O)Nc2ccc(Br)cc2)n(-c2ccc(C)cc2)c1=O	45*	3	3	-7	-3	32	33*
CCOC(=O)c1sc(NNC(=O)c2ccc(F)cc2)nc1C	42*	1	6	11	-1	7	2
CCOc1ccc(CCNC(=O)c2cc3sccc3n2Cc2ccccc2)cc1OCC	-5	-4	-3	x	3	x	x
O=C(COC(=O)c1ccc2ncsc2c1)NC(=O)c1ccccc1	27*	3	5	-5	-2	0	2
COc1cc2c(cc1OC)CN(C(=O)CSc1ccccc1C)CC2	33*	-6	3	3	1	2	16
Cc1ccc(NC(=O)C2=NNC(=O)CC2)cc1S(=O)(=O)Nc1ccc(SC(F)F)cc1	27*	-1	-7	-18	-1	27	20
C[C@@H]1NS(=O)(=O)c2ccc(F)cc2O[C@@H]1c1ccccc1	-1	-2	-7	x	5	3	x
COc1ccc(-n2c(SCC(=O)Nc3ccccc3OC)nc(O)c(Cc3ccccc3)c2=O)cc1	30*	5	5	5	-1	31	22*
COc1cc2ccccc2cc1C(=O)Nc1ccccc1Cl	-6	-3	-3	-11	6	18	x
Cc1ccc(CNc2ccc([N+](=O)[O-])cc2C(N)=O)cc1	13	-1	1	-14	3	5	x
COC(=O)[C@@]1(Sc2ccc(C)cc2)CC(=O)N[C@@H]1c1ccco1	52*	4	4	-3	7	3	1
O=C(CSCCO)Nc1cccc(C(F)(F)F)c1	0	4	7	1	0	-2	x
O=C(NCc1ccc(C(=O)N2CCCC2)cc1)c1cccc(Br)c1	-2	4	1	x	-1	2	x
CC1(C(=O)NS(=O)(=O)c2ccc(F)cc2F)CCN1C(=O)Cc1ccccc1 (centres undefined)	-1	0	4	-5	3	3	x
Cc1ccc(/C=N/n2c(-c3cccs3)n[nH]c2=S)cc1	25*	1	-4	-20	-1	20	13
COc1ccc(C2=CSC3=C(C(=O)c4cccc(S(=O)(=O)N(C)C)c4)CCN23)cc1	28*	-4	-3	4	2	9	27*
SMILES	PRMT1 FP inh	UHRF1 binding	MBD2 inh	ABHD5-PLIN5 inh	LEDGF integ inh	rCAG binder	PRMT1 confirm
COc1cc2c(cc1NC(=O)CSc1nnc(-c3ccccc3C)n1Cc1ccco1)oc1ccccc12	17	1	-4	x	1	12	x
CC1CCN(c2c3c(nc4ncnn24)CCCC3)CC1	2	-2	2	x	3	-1	x
O=C(C(=O)N1CCN(S(=O)(=O)c2ccccc2)CC1)c1cccc(C(F)(F)F)c1	-2	1	-5	x	0	3	x
Cc1cc(-c2n[nH]c(=S)n2N=Cc2c3ccccc3cc3ccccc23)n[nH]1	42*	-7	-6	x	-4	11	17
COc1cccc(C(=O)N[C@H](C(=O)N2CCC[C@H]2C(=O)NCc2ccccc2)C(C)C)c1	0	2	-2	x	2	0	x
COc1ccc(S[C@]2(C(=O)N(C)C)CC(=O)N(S(=O)(=O)c3ccc(F)cc3)[C@@H]2c2ccc(OC)cc2)cc1	26*	-1	0	x	-2	11	27*
Cc1ccc(S(=O)(=O)Nc2ccc(NC(=O)/C=C/C(=O)O)cc2)cc1	-1	0	-1	-6	1	-1	x
COc1cccc(NC(=O)N(C)C[C@H]2OCc3ccccc3-c3c(n(C)c4ccccc34)C(=O)N([C@H](C)CO)C[C@H]2C)c1	1	-2	-1	x	2	9	x
COP(N)(=O)C(CC(C)C)NC(=O)OCc1ccccc1 (centres undefined)	-5	-3	-1	x	-2	0	x
O=C(OC1CCOC1=O)c1ccc2ncsc2c1 (centres undefined)	39*	0	-5	-4	-5	6	2
Cc1ccc(C=Nn2c(-c3n[nH]c4c3CCC4)n[nH]c2=S)s1	29*	3	7	x	-3	15	4
Nc1[nH]c(C(=O)c2ccccc2)c(-c2ccc3ccccc3c2)c1C(=O)NCCc1ccc(Cl)cc1	19	2	6	x	-2	x	x
COCc1[nH]nc2c1C(c1ccccc1)NC2=O (centres undefined)	0	2	4	x	-3	2	x
COc1ccccc1C(=O)N1CCC(Oc2cccnc2)CC1	-5	-2	-3	x	3	0	x
O=C(Nc1ccc(Cl)c(Cl)c1)C1CCCN(c2nnc(-n3cccc3)s2)C1 (centres undefined)	0	1	-6	x	5	7	x
CC(C)N1CCc2c(sc(NC(=O)C(F)F)c2-c2nc3ccccc3s2)C1	29*	-37	2	x	2	x	5
O=S(=O)(c1ccccc1)c1nc(-c2ccco2)oc1NCc1cccnc1	32*	3	3	16	-4	4	4
COC(=O)[C@]12C[C@H](CC(=O)N3CCN(C(=O)C4CC4)CC3)C(=O)N(Cc3ccc(Cl)cc3Cl)C1=C[C@H](C(C)C)O[C@@H]2C1CC1	1	-2	0	x	3	5	x
Cc1cc(-n2c(C)cc(C(=O)CCl)c2C)no1	3	-1	4	2	-2	-3	x
COC(=O)c1c(-c2ccco2)csc1NC(=O)C1CC=CCC1C(=O)O (centres undefined)	27*	3	2	17	3	23	4
